# Measured values as given in PMC4336329 (PLoS ONE, 2015).
# Hit rate of the full screen: of about 310,000 compounds, about 14,000 (4.5%) showed an effect of 50% or more. Effects have a minus sign here. What follows is part of a selection rich in strong results, with near analogues and random picks from the rest.
# Target: human ether-à-go-go-related gene (hERG) potassium channel (human, UniProt Q12809)
# Assay: primary screen, population patch clamp on CHO cells stably expressing hERG; higher = less effect of the substance
# 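Also: peak tail current of the secondary pulse compared with the same well before compound.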
# Chain of human ether-à-go-go-related gene (hERG) potassium channel (Q12809 whole entry, looked up): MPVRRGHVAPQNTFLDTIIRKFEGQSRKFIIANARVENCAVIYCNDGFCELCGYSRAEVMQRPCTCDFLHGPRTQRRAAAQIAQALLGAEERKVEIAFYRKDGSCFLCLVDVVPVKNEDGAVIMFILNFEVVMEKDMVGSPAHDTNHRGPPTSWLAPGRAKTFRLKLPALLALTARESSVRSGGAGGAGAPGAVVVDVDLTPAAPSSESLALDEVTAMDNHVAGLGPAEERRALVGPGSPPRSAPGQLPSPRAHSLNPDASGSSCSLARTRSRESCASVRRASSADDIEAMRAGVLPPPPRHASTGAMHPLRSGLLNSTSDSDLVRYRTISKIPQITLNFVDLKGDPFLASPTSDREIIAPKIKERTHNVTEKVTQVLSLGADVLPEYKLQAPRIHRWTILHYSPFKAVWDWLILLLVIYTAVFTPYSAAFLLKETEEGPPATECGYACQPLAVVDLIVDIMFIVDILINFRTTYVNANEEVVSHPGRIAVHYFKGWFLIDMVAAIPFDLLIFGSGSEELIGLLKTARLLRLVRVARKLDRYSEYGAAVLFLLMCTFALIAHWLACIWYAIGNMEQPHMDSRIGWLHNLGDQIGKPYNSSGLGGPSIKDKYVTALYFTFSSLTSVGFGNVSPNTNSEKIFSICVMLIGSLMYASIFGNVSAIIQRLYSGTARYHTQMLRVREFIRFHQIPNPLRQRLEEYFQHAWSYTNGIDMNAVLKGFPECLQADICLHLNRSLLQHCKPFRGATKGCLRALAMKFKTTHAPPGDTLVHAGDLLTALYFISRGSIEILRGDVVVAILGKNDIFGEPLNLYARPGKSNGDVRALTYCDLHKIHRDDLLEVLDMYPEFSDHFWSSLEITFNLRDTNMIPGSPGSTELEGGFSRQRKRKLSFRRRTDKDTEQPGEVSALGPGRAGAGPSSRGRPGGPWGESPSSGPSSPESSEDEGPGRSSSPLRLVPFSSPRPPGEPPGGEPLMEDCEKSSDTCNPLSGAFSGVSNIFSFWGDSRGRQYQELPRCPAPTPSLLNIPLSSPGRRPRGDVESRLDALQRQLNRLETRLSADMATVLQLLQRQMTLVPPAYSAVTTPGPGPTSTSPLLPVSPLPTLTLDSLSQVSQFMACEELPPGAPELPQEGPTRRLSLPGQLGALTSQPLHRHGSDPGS
row,SMILES,"hERG current change (%, negative = inhibition) at 10uM [%]"
1,COc1ccc(NC(=O)CN(C)C(=O)c2ccc(=O)[nH]c2)cc1,21.7
2,O=C(/C=C/c1ccc(Cl)cc1)N1CCN(c2ccc([N+](=O)[O-])c(N3CCOCC3)c2)CC1,-72.4
3,Cc1c(CCC(=O)NCC(=O)NCC(=O)O)c(=O)oc2cc3oc4c(c3cc12)CCCC4,4.87
4,C/C(=N\NC(=O)CC(C)C)c1ccc(Cl)c(Cl)c1,30.7
5,CC(C)NC(=O)N1CCN(c2ccncc2S(=O)(=O)N2CCCCC2)CC1,5.19
6,O=C(c1ccc(Br)o1)N1CCN(c2ccc3nnc(-c4ccc(F)cc4)n3n2)CC1,-46.4
7,CC#CCN1c2ccccc2[C@]23C[C@@H](C(=O)OC)N(C(=O)c4ccco4)C2=NC(C(=O)OC)=C(C(=O)OC)[C@H]13,-2.03
8,O=c1c2oc3ccccc3c2[nH]c(=S)n1-c1ccc(F)cc1,25.3
9,Cc1ccc(-n2nc3c(N4CCC(C(=O)N5CCCCCC5)CC4)nnc(C)c3c2C)cc1,-68.7
10,CCN(CC(=O)NCc1ccc(F)cc1)C(=O)/C=C/c1ccc(OC)cc1,-48
11,COc1ccc(CCn2c(=N)c(C(=O)NC3CCCC3)cc3c(=O)n4cccc(C)c4nc32)cc1,-77.8
12,Cc1ccc(NCc2nnc(SCC(=O)Nc3ccccc3)n2CC2CCCO2)c(C)c1 (stereo not drawn),-0.0882
13,CCCCCC1CC(CC(=O)Nc2ccc([N+](=O)[O-])cc2)C(=O)O1 (stereo not drawn),-50
14,CCN(CC)S(=O)(=O)c1ccc2c(c1)c(=O)c(C(=O)NCCCN(C)c1ccccc1)cn2C,-12.2
15,Cc1nn(-c2cc(N3CCOCC3)ccc2[N+](=O)[O-])c(=O)c2ccccc12,-4.66
16,COc1cccc(CN2CCNC(=O)C2CC(=O)O)c1OC (stereo not drawn),11.4
17,O=C(Oc1c(-c2ccccc2)c(=O)n2c3c(cccc13)CC2)c1ccccc1,-9.09
18,CCCn1c(SCC(=O)NC2CCCCC2)nnc1-c1ccco1,-20.3
19,Cn1c(N)c(C(=O)COC(=O)c2ccc([N+](=O)[O-])o2)c(=O)n(C)c1=O,-34.6
20,COc1cccc2c1OCC(CN1CCN(Cc3ccccc3)C(CCO)C1)=C2 (stereo not drawn),-47.6
21,Cc1ccc(S(=O)(=O)N(CC(=O)Nc2cccnc2)c2cccc([N+](=O)[O-])c2)cc1,-56.6
22,CCN(C(=O)CN1CCOCC1)c1c(N)n(Cc2ccccc2)c(=O)[nH]c1=O,22.2
23,Nc1nnc(SCC(=O)Nc2cccc(S(=O)(=O)N3CCCCC3)c2)s1,-12.8
24,NC(=O)CCCn1c(C(=O)c2cc(Cl)c(N)c(Cl)c2)c2ccc([N+](=O)[O-])cc2[n+]1[O-],-30.9
25,COc1ccc(S(=O)(=O)n2ccc(-c3ccc(OCCN(C)c4ccccn4)cc3)n2)cc1,11.4
26,O=C(c1ccco1)N(Cc1cccc(Cl)c1)C1CCS(=O)(=O)C1 (stereo not drawn),-59

row,SMILES,"hERG current change (%, negative = inhibition) at 10uM [%]"
1,O=C(CNC(=O)C1COc2ccccc2O1)N/N=C\c1ccc(Br)cc1 (stereo not drawn),-20.1
2,COc1ccc(C2Nc3ccccc3C(=O)N2NS(=O)(=O)c2ccccc2)cc1OC (stereo not drawn),13.5
3,Cl.O=S(=O)(NCC(c1ccco1)N1CCCCC1)c1ccccc1C(F)(F)F (stereo not drawn),-6.8
4,CCOC(=O)C1CCCN(CCC(=O)Nc2ccccc2)C1.Cl (stereo not drawn),-9.04
5,Cc1ccc2nc(-c3cccnc3)c(NC3CCCC3)n2c1,-19.7
6,Cc1cc(=O)oc2cc(NC(=O)c3ccccc3OC(F)F)ccc12,26.9
7,O=C(Cc1ccccc1)N/N=C/c1cc2c(cc1Cl)OCO2,1.85
8,COc1cccc2sc(=NC(=O)CS(=O)(=O)c3ccc(Cl)cc3)n(C)c12,-60.8
9,COc1ccc([C@H]2CC(=O)C=C(c3ccc(CO)cc3)C2)cc1,-4.98
10,COc1ccccc1N1CCN(C(=O)C(=O)c2c[nH]c3ccccc23)CC1,0.156
11,CCCn1c2ccccc2c2cn[nH]c(=O)c21,12
12,CCn1c(SCC(=O)Nc2ccccc2C(=O)OC)nnc1-c1cccc(C)c1,-36.2
13,OCCC1CN(Cc2cc(F)ccc2-n2cccn2)CCN1Cc1ccc(F)cc1 (stereo not drawn),-62.5
14,CC(=O)c1ccc(N2CCN(C(=O)[C@H](C)NC(=O)c3ccccc3Cl)CC2)cc1,-9.57
15,CCN1CCN(CCCNC(=O)CCC(=O)N2CCOc3ccc(Cl)cc32)CC1,-5.48
16,COc1ccc(C2c3ccc(O)cc3Oc3ncn4nc(-c5ccccn5)nc4c32)cc1 (stereo not drawn),17.9
17,O=C(N/N=C/c1ccc(F)cc1)c1cccc(NC(=O)c2ccc(F)cc2)c1,-4.54
18,Br.CCCCCCCCCn1ccc(=N)cc1,-66
19,CCN(CC)CCCN1CC(=O)N2[C@@H](Cc3c([nH]c4ccccc34)C2(C)C)C1=O,1.24
20,COc1cccc(NC(=O)c2cc3c(=O)n4ccccc4nc3n(CC(C)C)c2=N)c1,-82
21,CC(C)CNC(=O)[C@H](Cc1ccccc1)NC(=O)c1ccco1,-6.82
22,CCCn1c(N)c(C(=O)CSc2nnc(Cc3cccs3)n2C2CC2)c(=O)n(C)c1=O,-0.534
23,COc1ccc(C(=O)Nc2ccc(-c3ccc(C)o3)cc2)cc1S(=O)(=O)N1CCOCC1,14.6
24,O=C1CCC(=O)N1c1ccc(NC2CCN(Cc3ccccc3)CC2)c([N+](=O)[O-])c1,2.23
25,Cc1ccc(-n2nc3c(N4CCC(C(=O)N5CCC(C(N)=O)CC5)CC4)nnc(C)c3c2C)cc1,12
